Compound activity: PubChem, National Center for Advancing Translational Sciences (NCATS)
Compounds with a hit are over-represented: about 12% of the library has one in this group of screens.
Sfp PPTase inh = qHTS Assay for Inhibitors of Bacillus subtilis Sfp phosphopantetheinyl transferase (PPTase). Potency, µM, inactives show largest response in the series, negative = inhibition, hits mostly inhibitors. 4'-phosphopantetheinyl transferase ffp (Bacillus subtilis), Q9F4F7. actives 3.5% (n = 310,000). Biochemical Sfp PPTase activity, qHTS;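 further: the enzyme is Sfp with the accession as filed and its product quenches rhodamine fluorescence; 0% = enzyme reaction without inhibitor and -100% = no enzyme wells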
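With Hepes-Na pH 7.6 buffer containing 10 mM MgCl2, Sfp (15 nM) modified BHQ-2-YbbR (12.5 uM) using rhodamine-CoA (5 uM). Two reads 30 minutes apart at 525/598 nm yielded each well's rate.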
JMJD2A Tudor = qHTS Assay for Inhibitors of JMJD2A-Tudor Domain; AlphaScreen JMJD2A-Tudor / H3K4me3 peptide binding; Potency, µM (doses to about 114 µM), inactives show top-dose activity change, negative = inhibition, actives largely listed as inhibitors; actives 4.4% (n = 390,000); further: on the % scale 0 is the no-effect control and ±100 the full control effect; nearly all actives have a fitted effect of over 50% in size
HP1b chromo inh = HTS for Inhibitors of HP1-beta Chromodomain Interactions with Methylated Histone Tails. AlphaScreen HP1-beta / biotin-H3K9me3 peptide binding. Chromobox protein homolog 1 (Homo sapiens), P83916. actives 0.56% (n = 390,000). Potency, µM (titrated, usually from 114 µM), for inactives: at the top dose activity change, negative = inhibition, actives largely listed as inhibitors. AID 540317, 2011; further: nearly all actives have a fitted effect of over 70% in size
Target sequence (P83916 whole entry, looked up): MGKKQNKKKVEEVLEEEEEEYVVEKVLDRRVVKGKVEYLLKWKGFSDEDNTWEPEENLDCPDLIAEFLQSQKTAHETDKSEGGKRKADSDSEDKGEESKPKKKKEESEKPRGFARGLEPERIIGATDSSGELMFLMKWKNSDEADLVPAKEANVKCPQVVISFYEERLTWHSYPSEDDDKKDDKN
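HP1-beta protein (50 nM final) preincubated 30 min at room temperature with biotinylated H3(1-18)K9me3 peptide (50 nM) in PBS pH 7.4, 0.01% Tween-20, then compound added for 30 min. AlphaScreen streptavidin donor/nickel chelate acceptor beads (10 ug/mL final), 30 min dark, luminescence read.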
L3MBTL1 inh = qHTS Assay for the Inhibitors of L3MBTL1; Lethal(3)malignant brain tumor-like protein 1 (Homo sapiens), Q9Y468; AlphaScreen L3MBTL1–H3K9me1 peptide binding; Potency, µM (highest dose often 57.1 µM), inactives show at the top dose activity, negative = inhibition, hits mostly inhibitors; actives 0.66% (n = 230,000); AID 485360, 2010; further: on the % scale 0 is the no-effect control and ±100 the full control effect; nearly all actives have a fitted effect of over 60% in size
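Read-out is AlphaScreen signal from streptavidin donor and nickel chelate acceptor beads (10 ug/mL final each) bridging L3MBTL1 (50 nM) and biotinylated K9-monomethylated H3(1-15) peptide (75 nM), after 30 min compound exposure at room temperature.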
G9a block = qHTS Assay for Inhibitors of Histone Lysine Methyltransferase G9a. Histone-lysine N-methyltransferase EHMT2 (Homo sapiens), Q96KQ7. G9a H3K9 monomethylation, AlphaScreen, 2 h. Potency, µM (titrated, usually from 102 µM), without a hit: at the highest dose activity, negative = inhibition, usual class: inhibitors. actives 8.8% (n = 350,000). AID 504332, 2011; further: on the % scale 0 is the no-effect control and ±100 the full control effect; nearly all actives have a fitted effect of over 75% in size
Target sequence (Q96KQ7 913-1193 limits assumed): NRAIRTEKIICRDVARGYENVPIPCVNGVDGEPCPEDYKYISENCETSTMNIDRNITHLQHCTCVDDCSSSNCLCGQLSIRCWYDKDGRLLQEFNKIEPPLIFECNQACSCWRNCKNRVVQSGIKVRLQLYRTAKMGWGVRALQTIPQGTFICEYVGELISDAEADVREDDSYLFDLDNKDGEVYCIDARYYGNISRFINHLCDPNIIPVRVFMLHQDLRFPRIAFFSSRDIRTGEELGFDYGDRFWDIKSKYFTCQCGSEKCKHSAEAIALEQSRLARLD
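Chemiluminescent proximity detection of H3K9 monomethylation, read after 10 min bead incubation in the dark. Reaction: 20 nM G9a, 500 nM biotin-H3K9 peptide, 20 uM SAM cofactor, 2 h, room temperature, following 15 min enzyme-compound preincubation.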
BAZ2B inh = qHTS Assay for Inhibitors of BAZ2B; AlphaScreen BAZ2B-H3K14Ac peptide displacement; Potency, µM (top dose mostly 114 µM), for the others: at the highest dose activity change, negative = inhibition, usual class: inhibitors; actives 4.4% (n = 360,000); further: on the % scale 0 is the no-effect control and ±100 the full control effect; nearly all actives have a fitted effect of over 60% in size
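In this displacement format the biotinylated H3(5-23) peptide acetylated at Lys14 serves as ligand at 50 nM, with BAZ2B at 50 nM in PBS pH 7.4 containing 0.01% Tween-20. Donor and acceptor beads are 10 ug/mL final.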
An asterisk follows results filed as active; ? = inconclusive; . = no result shown; [ ] = remark or other dose. The call rests on the fitted dose curve; in most records, active means well fitted curve in the direction sought with a large enough effect; inconclusive means small, poorly fitted or top-dose-only effect, or another doubt; inactive means no such curve, though single readings can be large; an effect the other way counts as inactive or inconclusive. Potency means the concentration at half of the fitted maximal effect.

SMILES	Sfp PPTase inh	JMJD2A Tudor	HP1b chromo inh	L3MBTL1 inh	G9a block	BAZ2B inh
COc1ccccc1/C=C/C=N/n1c(-c2ccc(C)cc2)n[nH]c1=S	-19.2%	-31.2%	-19.0%	-5.2%	?	-27.6%
NS(=O)(=O)c1ccc2nc(NC(=O)Nc3ccc(F)cc3)sc2c1	1.8%	-15.8%	2.6%	.	50.1µM*	1.1%
Cc1ncc(N=Nc2ccc(F)cc2)c(-c2ccc(Cl)cc2)n1	6.5%	-24.5%	-7.2%	1.3%	2.1%[59 µM]	-27.8%
CC(=O)Nc1cccc(NC(=O)c2ccc(C(=O)Nc3cccc(NC(C)=O)c3)nc2)c1	15.0%	-9.8%	28.3%	-12.3%	-10.4%	-33.4%
CCc1cccc(Nc2c([N+](=O)[O-])cc(C(=O)N3CC(=O)Nc4ccccc43)cc2[N+](=O)[O-])c1	12.2%	?	?	?	25.1µM*	10µM*
CCOCCCNC(=O)c1cc2c(s1)-c1ccccc1SC2	79.4µM*	-3.3%	15.4%	.	10µM*	3.3%
COc1ccc(C2CC(c3cccs3)=Nc3ccccc3S2)cc1 (stereo not given)	22.4µM*	?	11.2%	-21.0%	?	?
Cc1ccc(C)c(N2CCN(C(=O)Cn3c(C)c4cnn(-c5ccccc5)c(=O)c4c3C)CC2)c1	.	?	-2.2%	.	-45.5%[59 µM]	?
O=C(NC(NC(=S)Nc1ccccc1C(=O)O)C(Cl)(Cl)Cl)c1ccccc1 (stereo not given)	35.5µM*	50.1µM*	?	-16.1%	25.1µM*	?
O=C(COC(=O)CSc1ccc2ccccc2c1)NC1CC1	14.0%	-4.3%	10.5%	8.8%	50.1µM*	-0.8%
O=C(/C=N/O)NCCCN1CCCCCC1	1.7%	?	16.8%	.	44.7µM*	50.1µM*
CC(C)OC(=O)CSc1nc(N)c(C#N)cc1C#N	26.4%	-16.8%	34.0%	-5.9%	28.5%[12.7 µM]	-16.5%
COCCSc1nc2c([nH]c3ccccc32)c(=O)n1-c1ccc(OC)c(OC)c1	.	-4.5%	47.7%[57 µM]	.	0.5%[59 µM]	33.5%
O=C(Cn1cc(C(=O)c2cccs2)c2ccccc21)Nc1ccc(Br)cc1	.	-5.5%	8.8%	.	-9.1%[59 µM]	-3.9%
O=C(O)/C=C/C(=O)Nc1c(F)cccc1F	-5.7%	-6.0%	60.4%	1.5%	50.1µM*	-0.4%
COCCCn1c(Cc2csc(Nc3ccccc3)n2)nnc1SCC(N)=O	31.6µM*	?	-18.6%	-13.2%	6.31µM*	56.2µM*
CCCNC(=O)c1c(NC(=O)c2ccccc2F)sc2c1CCCCC2	.	-4.5%	60.6%	.	6.8%[59 µM]	1.9%
Cc1ccc(CNc2ncnc3ccc(-c4ccc5c(c4)OCO5)cc23)o1	.	44.7µM*	.	.	.	.
COC(=O)C1CCN(C(=O)COC(=O)c2ccc(OC)c(S(=O)(=O)N3CCCc4ccccc43)c2)CC1	11.7%	-18.1%	12.7%	-10.7%	79.4µM*	4.8%
CCc1noc(C)c1C(=O)Nc1ccc(F)c(F)c1F	.	-7.5%	26.0%	8.0%	-1.0%[0.501 µM]	-0.8%
CN(c1ccccc1)S(=O)(=O)c1cccc(NC(=O)C2=NNC(=O)CC2)c1	.	-2.1%	10.3%[57 µM]	32.5%	.	.
CC(C)OCCCn1c(-c2ccc(Br)cc2)c[nH]c1=S	?	?	-29.4%	-23.8%	3.55µM*	?
COc1cc(OC)cc(C(=O)OCc2ccc([N+](=O)[O-])cc2)c1	8.2%	-6.2%	12.7%	.	-30.2%	-14.9%
CC(=O)c1cccc(N(CC(=O)NC2CCCC2)C(=O)c2csnn2)c1	-5.1%	-11.7%	39.4%	.	31.6%	3.4%
COCCCNC(=S)NCCc1ccc(F)cc1	14.5%	-3.6%	11.8%	.	?	8.8%
SMILES	Sfp PPTase inh	JMJD2A Tudor	HP1b chromo inh	L3MBTL1 inh	G9a block	BAZ2B inh
O=C(NCCCn1ccnc1)Nc1ccc2c(c1)OCO2	-13.5%	-21.2%	36.8%	.	4.2%[2.33 µM]	-24.9%
Cc1nn(CC(=O)Nc2sc3c(c2C#N)CCC(C(C)(C)C)C3)c(C)c1[N+](=O)[O-] (stereo not given)	-15.6%	-22.9%	-23.4%	-2.4%	44.7µM*	-27.9%
COC(=O)CNC(c1ccccc1)c1cc(Br)ccc1NC(=O)CCN1CCOCC1 (stereo not given)	31.6µM*	-29.3%	4.7%	-1.4%	3.16µM*	-27.8%
CCSC1=N/C(=C/c2ccsc2)C(=O)N1c1ccccc1	-6.8%	82.2%	149.5%	58.6%	175.5%[59 µM]	71.3%
COc1ccccc1Nc1nc(-c2sc(NC(=O)c3ccc([N+](=O)[O-])cc3)nc2C)cs1	-8.8%	.	.	-3.6%	44.7µM*	?
O=C1CN(C(=O)c2ccccc2F)C(c2ccccc2)c2cc(Cl)ccc2N1 (stereo not given)	1.1%	-13.4%	36.0%	.	-4.1%	-4.5%
CCOC(=S)SCC(=O)Nc1nc(C)c(C)s1	56.2µM*	-19.7%	-5.7%	.	-1.0%[12.7 µM]	-12.9%
COc1ccccc1NC(=S)c1ccccc1	31.6µM*	-21.4%	-27.3%	-13.7%	7.94µM*	-10.5%
FC(F)(F)c1ccccc1-c1nccc(NCCN2CCOCC2)n1	?	.	.	.	0.7%[0.501 µM]	.
O=C1CCC2S/C(=C/Nc3ccc(C(F)(F)F)cc3)C(=O)N12 (stereo not given)	22.4µM*	-14.3%[11.4 µM]	-15.5%	?	?	?
COc1cccc(CN2CCNC(=O)C2CC(=O)NCCN2CCOCC2)c1OC (stereo not given)	22.1%	2.2%	23.9%	.	-45.2%	-10.7%
COc1cccc(/C=C/C(=O)OCC(=O)c2c[nH]c3ccccc23)c1	.	-8.4%	33.0%	5.4%	-47.1%[59 µM]	-17.1%
Cc1nc(C(=O)O)cc2c1[nH]c1ccccc12	.	79.4µM*	67.0%	-10.0%	12.0%[12.7 µM]	50.1µM*
Fc1ccc(NC(=S)NN=Cc2ccccc2Cl)cc1	.	-25.2%	27.4%	.	.	.
COc1cc(/C=N/N=C2/NC(=O)C(CC(=O)O)S2)ccc1OCc1ccc(Cl)cc1 (stereo not given)	-5.2%	-33.6%	30.1%	0.0%	5.6%	?
O=C(O)Cc1sc(N/N=C\c2ccncc2)nc1-c1ccccc1	28.2µM*	-7.4%[11.4 µM]	17.2%	-17.9%	2µM*	-21.1%
